Pf Dd2 inh – blocks in vitro growth of P. falciparum Dd2 | P. falciparum Dd2 growth, SYBR Green, 72 h | Potency, µM (highest dose often 28.9 µM), hits mostly inhibitors | 120,000 compounds, 4.3% hits | AID 1347417; active = well fitted inhibition curve with a large enough effect; note: nearly all actives have a fitted effect of over 65% in size
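Infected erythrocytes (Dd2, 0.3% parasitemia, 2.5% hematocrit final) are added to compound in RPMI-1640/Albumax II medium, grown 72 h at 37C in low oxygen, then lysed with saponin/Triton-X containing SYBR Green and read by fluorescence.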
Each line names hits and unclear results; the compound was inactive in the other large screens. This is one part of a sample in which hits are shown more often than they occur.

CCC(=O)N1Cc2ccccc2CC2(CCN(CC3CCNC3)C2)C1 (stereo not drawn)	none
O=C1CC(c2ccccc2)N(C(=O)C2CC2)CCCN(C(=O)C2CCCCC2)CCN1 (stereo not drawn)	none
Cc1ccc(C)c(NC(=O)N2C[C@@H](F)C[C@H]2C(=O)N2CCc3ccccc3C2)c1	none
Cc1noc([C@@H]2CN(Cc3ccco3)C[C@H]2CO)n1	none
COc1ccccc1N1CCN(C(=O)Cn2c(=O)n3nc(-c4cccc(F)c4)nc3c3ccccc32)CC1	none
CCCN(CC1CCOC1)C(=O)Nc1ccc(C)c(Cl)c1 (stereo not drawn)	none
COc1ccc(-c2ccnc3nc(C4CC4)nn23)c(F)c1	none
COc1ccc(Cn2c(=O)c3oc4ccccc4c3n(Cc3cccc(F)c3)c2=O)cc1	none
COc1ccc(OC)c(S(=O)(=O)N2CCC(OC3CCN(C)CC3)CC2)c1	none
COc1ccc(-c2onc(C)c2C(=O)N2CCC(Cc3ccc(F)cc3)CC2)cc1	none
CCC1CCCCN1C(=O)CSc1nc2c([nH]c3ccccc32)c(=O)n1-c1ccc(OC)cc1 (stereo not drawn)	Pf Dd2 inh 13µM
CCn1nccc1C(=O)NCCc1ncc(C)n1C1CC1	none
COc1cc(CNCc2ccccc2C)ccc1OCC(O)CN1CCC(O)CC1 (stereo not drawn)	none
O=c1c2oc3ccccc3c2n(Cc2cccc(C(F)(F)F)c2)c(=O)n1Cc1ccc2c(c1)OCO2	Pf Dd2 inh 7.94µM
Cc1ccccc1-n1nc(-c2c(C)nc3scc(CC(=O)NCC(C)C)n3c2=O)cc1C	none
CN1C(=O)CC(C(=O)O)C12CCN(Cc1nc3ccsc3c(=O)[nH]1)CC2 (stereo not drawn)	none
Cc1ccccc1C(=O)N1CCC(c2nn(-c3ccccc3)c(=O)[nH]2)CC1	none
Cc1cc2nc3n(c(=O)c2n1CC(=O)Nc1ccc(Cl)cc1F)CCC3	none
CN(CCCc1cnn(C)c1)C(=O)C1CNCCO1 (stereo not drawn)	none
Cc1cccc(C(=O)N2CCC(c3noc(CO)n3)C2)c1 (stereo not drawn)	none
CN(Cc1ccccc1)Cc1cc(CC2(NCc3ccccc3O)COC2)no1	none
Cc1ccc(NC(=O)N2CCc3c(c4ccccc4n3C)C2)cc1	none
CCCC(=O)Nc1ccc(NC(=O)C2CC(=O)N(CC(C)C)C2)cc1OC (stereo not drawn)	none
COc1ccc(OC)c(NC(=O)Cn2cc(S(=O)(=O)c3ccccc3)c(=O)c3cc(C)ccc32)c1	none
COC(=O)N1CCn2c(nnc2-c2ccccc2)C1	none
Cc1ccc(-n2ncc(C(=O)N3CCN(Cc4ccccc4)CC3)c2C2CCN(C(=O)OC(C)(C)C)CC2)c(C)c1	Pf Dd2 inh 8.9µM
Cc1ccc(-c2nc(-c3nnn4c3COC(c3ccc(C)cc3)C4)no2)cc1 (stereo not drawn)	none
CC(C)NC(=O)CN1C(=O)NC2(CCC(C(C)(C)C)CC2)C1=O (stereo not drawn)	none
COC(=O)c1ccc2nc(CO[C@H]3CN(Cc4ccc(OC)nc4)C[C@H]3F)[nH]c2c1	none
COc1ccc(-c2noc(CC3CCN(C(=O)c4cc(F)cc(F)c4)CC3)n2)cc1	none
COc1cc(NC(=O)O[C@@H]2CC[C@]3(C)C(CC[C@@H](O)[C@H]3CC(=O)N3CCCC3)[C@]2(C)CO)cc(OC)c1OC (stereo partly drawn)	none
Cc1cccc(=O)n1CCC(=O)N1CCCCC(N)C1 (stereo not drawn)	none
Cc1ccc(-n2cc3c(c2-c2ccccc2Br)c(=O)n(C)c(=O)n3C)cc1N	Pf Dd2 inh 12.6µM
COCCOc1ccc2c(n1)CCN(C(=O)Cc1cccc(OC)c1)C2	none
CCc1ccc(S(=O)(=O)N2CCN(C3CCN(Cc4cccnc4)C3=O)CC2)cc1 (stereo not drawn)	none
Cc1ccccc1NC(=O)C1CCCN(c2cn[nH]c(=O)c2)C1 (stereo not drawn)	none
COCCN1CC(CO)C2(CCN(C(=O)c3ccc4ncccc4c3)CC2)C1 (stereo not drawn)	none
COC(=O)c1ccc2c(c1)sc(=NC(=O)c1ccc(S(=O)(=O)N3CCCCC3)cc1)n2C	none
CC(C)CN(CC(C)C)S(=O)(=O)c1ccc(C(=O)Nc2sc3c(c2C(N)=O)CCN(C(C)C)C3)cc1	none
C=CCCC(CN1CCSCC1)Oc1nc(OC)cc(OC)n1 (stereo not drawn)	none
Cc1cccc(Nc2nc(-c3ccccc3)nc3ccccc23)c1	none
O=C(c1ccccc1Cl)N1CCC(n2c(=O)[nH]c3ccccc32)CC1	none
CCc1ccc(NC(=O)C2CCCN(S(=O)(=O)c3ccc(F)cc3)C2)cc1 (stereo not drawn)	none
COc1ccc(C(=O)NC2CCN(C(=O)c3cc4c(=O)[nH]c(C)cn4n3)CC2)cc1	none
Cc1cc(=O)oc2c3c(ccc12)OCN(Cc1ccc(Cl)cc1)C3	Pf Dd2 inh 5.62µM
COc1ncc(-c2nc(-c3c(C)noc3C)cc3c2cc(C)n3CCN(C)C)cn1	Pf Dd2 inh 14.1µM
O=C1[C@H]2CN(Cc3ccccc3Cl)C[C@H]2C(=O)N1Cc1ccc2c(c1)OCO2	none
CCOc1ccc(C(=O)NCC(c2ccc3c(c2)OCO3)N2CCOCC2)cc1 (stereo not drawn)	none
CCOC(=O)CCNC(=O)N1CCC(N2C(=O)C3(CCCCC3)C2c2ccncc2)CC1 (stereo not drawn)	none
CC(C)NC(=O)Nc1ccc([C@H]2OCC(=O)N[C@@H]2CO)cc1	none
CC(=O)N1CC2(CCN(Cc3ccccn3)C2)Cc2ccccc21 (stereo not drawn)	none
Cc1nc(-c2c3n(c(=O)n(CC(=O)NCCCc4ccccc4)c2=O)CCCC3)no1	none
Cc1ccc2nc(C3CCCN(Cc4cccc(-c5cccnc5)c4)C3)[nH]c(=O)c2c1 (stereo not drawn)	Pf Dd2 inh 6.31µM
Cc1nccn1CC(=O)N[C@@H]1CN(Cc2ccccn2)C[C@H]1CN(C)C	none
COc1ccc(-c2oc3ncn4nc(-c5cccc(C)c5)nc4c3c2-c2ccc(OC)cc2)cc1	none
COCc1nncn1C1CCN(S(=O)(=O)c2ccccc2)CC1	none
Cc1noc(C)c1S(=O)(=O)N1CCCN(S(=O)(=O)c2ccccc2)CCC(=O)NCC1	none
COCCNC(=O)c1nc(-c2cccc(C(F)(F)F)c2)c2ccccn12	none
COc1ccc(-c2coc3c2c(C)cc2oc(=O)c(C)c(C)c23)cc1	none
CCOC(=O)C1=C(C)N=C2SC=C(CC(=O)NCC3CC3)N2C1c1cc(OC)ccc1OC (stereo not drawn)	none
O=C(Cc1ccccn1)N1CCc2nc(-c3ccc(Cl)cc3)nc(-c3ccccc3)c2C1	none
Cc1cc(-c2nc(-c3c(C)noc3C)cc3cc(C)oc23)ccn1	Pf Dd2 inh 11.2µM
COc1cccc(Cn2nnc3c(=O)[nH]c(C4CCCN(C(=O)c5ccc(C)cc5)C4)nc32)c1 (stereo not drawn)	Pf Dd2 inh 10µM
Cc1cccc(-c2nc(Cn3c(SCc4cccc(C(F)(F)F)c4)nc4ccncc43)c(C)o2)c1	none
O=C(CN1CCCC1=O)N1CCC2(CC1)NCCc1c2[nH]c2ccccc12	none
COc1ccc(OC)c(NC(=O)CN2C(=O)c3ccccc3Sc3ccc(C(=O)N4CCCC4)cc32)c1	Pf Dd2 inh 10µM
Cc1ccc(Cl)cc1N1CCN(C(=O)c2cnn(C)c2C2CCN(C(=O)OC(C)(C)C)CC2)CC1	Pf Dd2 inh 4µM
CC(C)N1CCCC2(CCN(C(=O)c3cn[nH]c3-n3cnnn3)C2)C1=O (stereo not drawn)	none
COCc1nc(-c2ccc(OC3CCN(C(=O)Cc4c[nH]c5ccccc45)C3)cc2)no1 (stereo not drawn)	none
CS(=O)(=O)NC[C@H]1O[C@@H](CC(=O)N2CCN(c3ccccn3)CC2)[C@H](O)[C@@H]1O	none
